The text below walks through data of publication PMC7862700, “An all-to-all approach to the identification of sequence-specific readers for epigenetic DNA modifications on cytosine”.

What all share (assay): DAPPL (digital affinity profiling via proximity ligation, sequencing); 10 mM Tris-HCl pH 7.5, 50 mM NaCl, 1 mM DTT, 4% glycerol, room temperature, 30 min; GST-TFs on glutathione beads, 16-mer random dsDNA library, 0.1% formaldehyde crosslink after washing; high values mean tight binding
Assay [1] has as its target T1, FEV (Homo sapiens, UniProt Q99581 1-238).
T1 sequence: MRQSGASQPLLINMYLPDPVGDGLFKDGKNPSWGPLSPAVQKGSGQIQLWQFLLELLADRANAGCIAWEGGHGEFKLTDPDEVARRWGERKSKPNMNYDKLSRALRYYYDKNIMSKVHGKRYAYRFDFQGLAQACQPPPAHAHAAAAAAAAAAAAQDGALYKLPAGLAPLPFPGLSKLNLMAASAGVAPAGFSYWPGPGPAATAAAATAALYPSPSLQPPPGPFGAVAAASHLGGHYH
The conditions noted are these: protein: recombinant; tags: N-terminal GST; dsDNA, one strand shown. In outline: (§1)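 Human transcription factors carrying a GST fusion were produced in yeast, bound to glutathione beads, tagged with DNA barcodes and pooled together with a tag-only sample. Each pool was held with 200 nmole of a random double-stranded 16-mer DNA library in Tris/NaCl/DTT/glycerol buffer for 30 min at room temperature, then washed, crosslinked in 0.1% formaldehyde, proximity-ligated with BsaI/T4 ligase (1 h, 37 °C), PCR-amplified and sequenced on an Illumina NextSeq500. Binding signal is the read frequency of each hexamer for a given factor divided by its frequency in the tag-only sample.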

The target of assay [2] is ETV5 (Homo sapiens, UniProt P41161 1-510). The following applies: protein: recombinant; tags: N-terminal GST; dsDNA, one strand shown. The method, boiled down:
as §1

In assay [3] the target is HSF1 (Homo sapiens, UniProt Q00613 1-529). The following applies: protein: recombinant; tags: N-terminal GST; chain copies: 3; dsDNA, one strand shown. In outline: as §1
Sequence of HSF1 (Q00613 whole entry): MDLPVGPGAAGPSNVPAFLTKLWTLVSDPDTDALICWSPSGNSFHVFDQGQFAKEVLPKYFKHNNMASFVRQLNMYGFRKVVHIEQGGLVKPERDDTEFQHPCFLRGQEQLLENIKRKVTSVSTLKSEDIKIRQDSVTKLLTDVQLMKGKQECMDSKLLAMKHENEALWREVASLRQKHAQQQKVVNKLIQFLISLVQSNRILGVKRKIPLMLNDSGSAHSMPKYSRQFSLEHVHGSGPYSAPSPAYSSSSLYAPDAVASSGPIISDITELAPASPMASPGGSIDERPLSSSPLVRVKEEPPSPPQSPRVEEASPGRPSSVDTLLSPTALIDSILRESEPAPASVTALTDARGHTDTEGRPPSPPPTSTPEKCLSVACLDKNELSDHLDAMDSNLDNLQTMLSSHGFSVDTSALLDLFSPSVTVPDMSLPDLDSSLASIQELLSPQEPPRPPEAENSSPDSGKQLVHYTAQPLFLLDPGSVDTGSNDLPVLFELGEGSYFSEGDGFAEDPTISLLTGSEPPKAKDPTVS
For assay [4], the target named is T2, SPIC (Homo sapiens, UniProt Q8N5J4 1-248).
T2 sequence: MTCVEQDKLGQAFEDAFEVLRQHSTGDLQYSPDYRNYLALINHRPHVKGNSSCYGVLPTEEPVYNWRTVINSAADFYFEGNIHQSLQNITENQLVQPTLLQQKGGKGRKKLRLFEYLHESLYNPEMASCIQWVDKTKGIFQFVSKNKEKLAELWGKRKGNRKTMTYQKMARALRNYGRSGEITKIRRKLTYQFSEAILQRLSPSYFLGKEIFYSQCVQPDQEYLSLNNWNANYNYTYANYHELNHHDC
The following applies: protein: recombinant; tags: N-terminal GST; dsDNA, one strand shown. In outline:
as §1

Assay [5] concerns the target ELF4 (Homo sapiens, UniProt Q99607 1-663). The following applies: protein: recombinant; tags: N-terminal GST; dsDNA, one strand shown. The method, boiled down: as §1
In assay [6] the target is T3, ELK4 (Homo sapiens, UniProt P28324-2 1-405).
T3 sequence: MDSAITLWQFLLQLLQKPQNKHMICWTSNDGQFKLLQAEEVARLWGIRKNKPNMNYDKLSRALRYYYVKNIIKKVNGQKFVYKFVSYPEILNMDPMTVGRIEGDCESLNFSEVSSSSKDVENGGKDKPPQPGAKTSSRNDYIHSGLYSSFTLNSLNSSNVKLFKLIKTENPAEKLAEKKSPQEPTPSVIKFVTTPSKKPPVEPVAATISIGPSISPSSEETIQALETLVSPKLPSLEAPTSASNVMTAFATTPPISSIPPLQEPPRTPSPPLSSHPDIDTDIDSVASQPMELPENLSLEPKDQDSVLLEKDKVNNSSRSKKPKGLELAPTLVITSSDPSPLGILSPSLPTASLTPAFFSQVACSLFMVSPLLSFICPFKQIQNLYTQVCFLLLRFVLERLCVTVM
The conditions noted are these: protein: recombinant; tags: N-terminal GST; dsDNA, one strand shown. In outline:
as §1

In assay [7] the target is T4, ETV2 (Homo sapiens, UniProt O00321 1-342).
T4 sequence: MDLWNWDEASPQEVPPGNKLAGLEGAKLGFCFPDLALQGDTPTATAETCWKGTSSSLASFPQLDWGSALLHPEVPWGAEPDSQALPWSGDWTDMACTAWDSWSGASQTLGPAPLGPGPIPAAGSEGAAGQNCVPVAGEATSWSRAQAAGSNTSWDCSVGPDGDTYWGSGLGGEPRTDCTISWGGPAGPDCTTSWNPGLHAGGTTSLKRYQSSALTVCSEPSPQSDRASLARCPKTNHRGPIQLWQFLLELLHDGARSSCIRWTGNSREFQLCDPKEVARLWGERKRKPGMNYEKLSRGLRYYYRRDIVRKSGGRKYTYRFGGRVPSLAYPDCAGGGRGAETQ
The following applies: protein: recombinant; tags: N-terminal GST; dsDNA, one strand shown. In outline:
as §1

The target of assay [8] is T5, ELF3 (Homo sapiens, UniProt P78545 1-371).
T5 sequence: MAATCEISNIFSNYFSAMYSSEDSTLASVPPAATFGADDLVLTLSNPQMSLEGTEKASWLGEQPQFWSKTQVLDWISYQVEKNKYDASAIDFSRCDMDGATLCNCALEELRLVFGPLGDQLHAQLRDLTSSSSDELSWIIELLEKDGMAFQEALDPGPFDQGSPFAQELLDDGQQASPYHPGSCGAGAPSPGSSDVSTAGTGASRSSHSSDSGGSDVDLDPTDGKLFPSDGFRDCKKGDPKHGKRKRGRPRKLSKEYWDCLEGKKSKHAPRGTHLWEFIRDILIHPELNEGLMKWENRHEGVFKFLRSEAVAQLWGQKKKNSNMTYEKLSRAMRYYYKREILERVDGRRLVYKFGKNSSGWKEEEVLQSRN
The following applies: protein: recombinant; tags: N-terminal GST; dsDNA, one strand shown. The method, boiled down:
as §1

Assay [9] deals with CRX (Homo sapiens, UniProt O43186 1-299). The conditions noted are these: protein: recombinant; tags: N-terminal GST; dsDNA, one strand shown. The method, boiled down: as §1
Sequence of CRX (O43186 whole entry): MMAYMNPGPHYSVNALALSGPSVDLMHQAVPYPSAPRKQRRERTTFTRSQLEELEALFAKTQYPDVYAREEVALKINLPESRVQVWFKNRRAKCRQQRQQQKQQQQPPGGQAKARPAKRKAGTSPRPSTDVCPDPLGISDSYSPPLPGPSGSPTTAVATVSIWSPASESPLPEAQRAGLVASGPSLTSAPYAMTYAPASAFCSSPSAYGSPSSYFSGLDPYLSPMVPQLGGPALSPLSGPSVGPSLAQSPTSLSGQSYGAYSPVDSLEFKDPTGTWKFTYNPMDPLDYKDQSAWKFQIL
For assay [10], the target named is ETV1 (Homo sapiens, UniProt P50549 1-477). The conditions noted are these: protein: recombinant; tags: N-terminal GST; dsDNA, one strand shown. The method, boiled down: as §1
Sequence of ETV1 (P50549 whole entry): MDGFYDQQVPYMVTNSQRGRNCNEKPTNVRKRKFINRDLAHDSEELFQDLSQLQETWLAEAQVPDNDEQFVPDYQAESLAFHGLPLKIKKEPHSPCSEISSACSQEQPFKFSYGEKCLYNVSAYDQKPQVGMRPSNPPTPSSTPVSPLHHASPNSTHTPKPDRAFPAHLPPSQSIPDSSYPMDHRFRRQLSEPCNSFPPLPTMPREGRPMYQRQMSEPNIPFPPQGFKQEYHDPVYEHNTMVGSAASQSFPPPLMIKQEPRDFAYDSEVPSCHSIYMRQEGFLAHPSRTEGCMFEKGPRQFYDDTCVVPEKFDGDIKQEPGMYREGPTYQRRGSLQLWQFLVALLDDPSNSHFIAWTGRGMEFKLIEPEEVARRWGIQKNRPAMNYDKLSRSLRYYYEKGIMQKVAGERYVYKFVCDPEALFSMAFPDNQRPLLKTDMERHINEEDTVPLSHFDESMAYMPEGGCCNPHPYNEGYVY
The target of assay [11] is T6, ERF (Homo sapiens, UniProt P50548 1-548).
T6 sequence: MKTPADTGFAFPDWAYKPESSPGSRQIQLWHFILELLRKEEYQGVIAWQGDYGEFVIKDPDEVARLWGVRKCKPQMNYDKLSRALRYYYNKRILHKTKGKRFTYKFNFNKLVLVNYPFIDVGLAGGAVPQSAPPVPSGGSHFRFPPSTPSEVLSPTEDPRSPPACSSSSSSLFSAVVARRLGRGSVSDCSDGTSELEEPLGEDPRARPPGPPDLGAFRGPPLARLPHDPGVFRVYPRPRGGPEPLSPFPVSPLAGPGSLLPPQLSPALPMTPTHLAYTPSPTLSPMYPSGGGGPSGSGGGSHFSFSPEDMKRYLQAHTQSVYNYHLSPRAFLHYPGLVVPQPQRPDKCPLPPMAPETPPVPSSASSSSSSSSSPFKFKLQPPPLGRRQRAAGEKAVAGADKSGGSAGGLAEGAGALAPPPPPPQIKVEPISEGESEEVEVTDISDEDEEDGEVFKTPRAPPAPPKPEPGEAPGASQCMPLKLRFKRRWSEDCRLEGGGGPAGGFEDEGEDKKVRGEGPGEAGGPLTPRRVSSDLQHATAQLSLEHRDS
The following applies: protein: recombinant; tags: N-terminal GST; dsDNA, one strand shown. In outline: as §1

Assay [12] deals with T7, ETV3L (Homo sapiens, UniProt Q6ZN32 1-361).
T7 sequence: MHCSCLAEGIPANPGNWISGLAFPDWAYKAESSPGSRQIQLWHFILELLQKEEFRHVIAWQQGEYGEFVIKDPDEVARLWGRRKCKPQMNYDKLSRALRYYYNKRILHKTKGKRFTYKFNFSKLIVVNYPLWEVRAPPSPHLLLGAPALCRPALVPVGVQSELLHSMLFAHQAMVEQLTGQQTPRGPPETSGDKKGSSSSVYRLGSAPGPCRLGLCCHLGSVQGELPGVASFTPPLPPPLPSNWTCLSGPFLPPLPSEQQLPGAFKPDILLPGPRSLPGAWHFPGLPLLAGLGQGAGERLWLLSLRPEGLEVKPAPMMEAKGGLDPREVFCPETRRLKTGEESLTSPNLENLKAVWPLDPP
The conditions noted are these: protein: recombinant; tags: N-terminal GST; dsDNA, one strand shown. The method, boiled down:
as §1

The target of assay [13] is T8, ETS2 (Homo sapiens, UniProt P15036 1-469).
T8 sequence: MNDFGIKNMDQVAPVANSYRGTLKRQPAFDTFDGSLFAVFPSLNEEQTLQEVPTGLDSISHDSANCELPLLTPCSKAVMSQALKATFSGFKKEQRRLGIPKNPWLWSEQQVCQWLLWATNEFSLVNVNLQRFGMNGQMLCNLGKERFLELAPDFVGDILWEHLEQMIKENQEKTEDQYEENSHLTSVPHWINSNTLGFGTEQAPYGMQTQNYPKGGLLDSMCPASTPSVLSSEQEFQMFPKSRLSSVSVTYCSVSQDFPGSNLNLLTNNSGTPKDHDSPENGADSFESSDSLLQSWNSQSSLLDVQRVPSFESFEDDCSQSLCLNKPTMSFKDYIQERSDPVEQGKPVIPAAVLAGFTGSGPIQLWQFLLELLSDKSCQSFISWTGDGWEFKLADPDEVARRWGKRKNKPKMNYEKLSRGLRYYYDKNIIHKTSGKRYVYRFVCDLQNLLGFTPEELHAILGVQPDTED
The following applies: protein: recombinant; tags: N-terminal GST; dsDNA, one strand shown. In outline:
as §1

Assay [14] deals with T9, SPDEF (Homo sapiens, UniProt O95238 1-335).
T9 sequence: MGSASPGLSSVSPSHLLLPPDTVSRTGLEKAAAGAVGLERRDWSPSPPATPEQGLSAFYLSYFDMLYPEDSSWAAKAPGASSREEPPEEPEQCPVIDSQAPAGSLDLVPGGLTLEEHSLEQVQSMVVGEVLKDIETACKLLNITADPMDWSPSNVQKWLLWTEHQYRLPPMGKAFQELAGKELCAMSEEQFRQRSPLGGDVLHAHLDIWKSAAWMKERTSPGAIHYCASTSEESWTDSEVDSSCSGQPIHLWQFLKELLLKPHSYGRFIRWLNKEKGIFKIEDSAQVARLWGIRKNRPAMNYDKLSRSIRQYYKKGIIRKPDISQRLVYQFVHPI
The following applies: protein: recombinant; tags: N-terminal GST; dsDNA, one strand shown. The method, boiled down: as §1

For assay [15], the target named is T10, ETV7 (Homo sapiens, UniProt Q9Y603 1-341).
T10 sequence: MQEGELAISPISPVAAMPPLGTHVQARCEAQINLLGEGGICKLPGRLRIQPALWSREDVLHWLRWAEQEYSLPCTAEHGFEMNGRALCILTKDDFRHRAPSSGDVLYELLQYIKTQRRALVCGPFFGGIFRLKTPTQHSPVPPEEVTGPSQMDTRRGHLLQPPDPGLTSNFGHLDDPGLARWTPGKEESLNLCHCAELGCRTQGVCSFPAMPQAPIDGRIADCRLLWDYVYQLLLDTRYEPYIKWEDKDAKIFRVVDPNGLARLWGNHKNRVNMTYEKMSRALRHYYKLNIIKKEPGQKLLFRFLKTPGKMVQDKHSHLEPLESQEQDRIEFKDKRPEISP
The conditions noted are these: protein: recombinant; tags: N-terminal GST; dsDNA, one strand shown. In outline: as §1

Assay [16] has as its target T11, ELF5 (Homo sapiens, UniProt Q9UKW6-2 1-255).
T11 sequence: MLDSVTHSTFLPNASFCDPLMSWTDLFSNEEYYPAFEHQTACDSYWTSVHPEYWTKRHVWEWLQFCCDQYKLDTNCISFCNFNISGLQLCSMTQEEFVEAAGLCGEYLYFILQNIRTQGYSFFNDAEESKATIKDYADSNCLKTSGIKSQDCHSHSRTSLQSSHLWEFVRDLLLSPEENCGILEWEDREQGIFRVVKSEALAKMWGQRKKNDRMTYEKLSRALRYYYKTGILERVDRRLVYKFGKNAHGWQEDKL
The conditions noted are these: protein: recombinant; tags: N-terminal GST; dsDNA, one strand shown. The method, boiled down:
as §1

Assay [17] deals with T12, ETV3 (Homo sapiens, UniProt P41162-2 1-143).
T12 sequence: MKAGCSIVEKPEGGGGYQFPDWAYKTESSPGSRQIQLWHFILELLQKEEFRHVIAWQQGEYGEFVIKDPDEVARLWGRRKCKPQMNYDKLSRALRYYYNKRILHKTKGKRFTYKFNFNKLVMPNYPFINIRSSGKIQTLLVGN
The conditions noted are these: protein: recombinant; tags: N-terminal GST; dsDNA, one strand shown. In outline: as §1

Assay [18] has as its target ETV6 (Homo sapiens, UniProt P41212 1-452). The following applies: protein: recombinant; tags: N-terminal GST; dsDNA, one strand shown. In outline: as §1

Sequence of ELF4 (Q99607 whole entry): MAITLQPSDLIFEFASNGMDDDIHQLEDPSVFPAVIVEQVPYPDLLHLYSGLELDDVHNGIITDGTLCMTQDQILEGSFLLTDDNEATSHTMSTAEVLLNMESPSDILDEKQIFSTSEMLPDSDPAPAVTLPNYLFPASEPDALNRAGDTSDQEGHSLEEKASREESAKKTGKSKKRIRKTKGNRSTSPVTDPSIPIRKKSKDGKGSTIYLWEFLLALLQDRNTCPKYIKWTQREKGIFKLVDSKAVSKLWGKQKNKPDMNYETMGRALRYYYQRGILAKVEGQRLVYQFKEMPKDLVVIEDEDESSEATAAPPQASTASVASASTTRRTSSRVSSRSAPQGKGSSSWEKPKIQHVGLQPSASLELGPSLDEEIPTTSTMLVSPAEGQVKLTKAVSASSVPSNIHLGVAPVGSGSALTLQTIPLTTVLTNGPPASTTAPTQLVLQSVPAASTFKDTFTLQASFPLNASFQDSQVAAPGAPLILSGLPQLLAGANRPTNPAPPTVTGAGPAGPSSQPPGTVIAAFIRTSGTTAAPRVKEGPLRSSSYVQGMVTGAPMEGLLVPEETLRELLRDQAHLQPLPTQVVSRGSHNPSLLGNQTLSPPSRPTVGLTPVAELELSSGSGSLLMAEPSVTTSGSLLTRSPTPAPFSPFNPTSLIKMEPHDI
Sequence of ETV5 (P41161 whole entry): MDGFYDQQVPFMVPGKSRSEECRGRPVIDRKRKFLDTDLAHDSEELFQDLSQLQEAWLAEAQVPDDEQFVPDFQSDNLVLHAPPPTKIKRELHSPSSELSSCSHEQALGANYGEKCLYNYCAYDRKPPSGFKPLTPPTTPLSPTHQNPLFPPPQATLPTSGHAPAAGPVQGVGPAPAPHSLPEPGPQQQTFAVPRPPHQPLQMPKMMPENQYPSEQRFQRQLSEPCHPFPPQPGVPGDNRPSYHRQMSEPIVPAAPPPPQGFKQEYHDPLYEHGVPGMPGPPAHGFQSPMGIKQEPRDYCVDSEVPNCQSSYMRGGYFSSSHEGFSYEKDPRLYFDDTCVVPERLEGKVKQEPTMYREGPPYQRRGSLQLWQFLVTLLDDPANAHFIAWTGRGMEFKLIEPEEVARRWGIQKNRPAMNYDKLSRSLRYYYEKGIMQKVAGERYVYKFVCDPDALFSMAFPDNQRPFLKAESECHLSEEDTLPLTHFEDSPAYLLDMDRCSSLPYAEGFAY
Sequence of ETV6 (P41212 whole entry): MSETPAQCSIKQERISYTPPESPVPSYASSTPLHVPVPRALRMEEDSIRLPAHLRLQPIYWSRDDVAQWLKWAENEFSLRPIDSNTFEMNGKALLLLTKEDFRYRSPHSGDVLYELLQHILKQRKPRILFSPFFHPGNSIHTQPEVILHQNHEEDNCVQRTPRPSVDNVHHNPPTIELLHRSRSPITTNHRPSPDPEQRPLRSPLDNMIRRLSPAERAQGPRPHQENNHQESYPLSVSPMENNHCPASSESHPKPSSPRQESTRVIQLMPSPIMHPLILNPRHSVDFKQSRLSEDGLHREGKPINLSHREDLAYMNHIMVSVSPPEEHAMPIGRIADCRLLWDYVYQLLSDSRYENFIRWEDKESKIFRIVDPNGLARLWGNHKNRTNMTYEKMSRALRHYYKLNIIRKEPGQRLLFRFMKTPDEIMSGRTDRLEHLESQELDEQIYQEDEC

As to ACAATA, the binding signal in assay [1] was 1.13 fold enrichment (6-mer frequency, TF over GST control); in assay [2], 1.15 fold enrichment (6-mer frequency, TF over GST control); in assay [3] it was 1.16 fold enrichment (6-mer frequency, TF over GST control); in assay [4] it was 1.12 fold enrichment (6-mer frequency, TF over GST control); in [5] it was 1.16 fold enrichment (6-mer frequency, TF over GST control); in assay [6], 1.22 fold enrichment (6-mer frequency, TF over GST control). Further, the binding signal in [7] was 1.2 fold enrichment (6-mer frequency, TF over GST control); in assay [8], 1.33 fold enrichment (6-mer frequency, TF over GST control); in [9] it was 1.19 fold enrichment (6-mer frequency, TF over GST control); in [10], 1.13 fold enrichment (6-mer frequency, TF over GST control); in [11], 1.21 fold enrichment (6-mer frequency, TF over GST control); in assay [12], 1.14 fold enrichment (6-mer frequency, TF over GST control). In addition, the binding signal was 1.15 fold enrichment (6-mer frequency, TF over GST control) in assay [13]; 1.15 fold enrichment (6-mer frequency, TF over GST control) in [14]; 1.07 fold enrichment (6-mer frequency, TF over GST control) in assay [15]; 1.09 fold enrichment (6-mer frequency, TF over GST control) in [16]; 1.21 fold enrichment (6-mer frequency, TF over GST control) in [17]; 1.18 fold enrichment (6-mer frequency, TF over GST control) in assay [18].
